Holding throughout (set-up): scale not given: direction of the effect not stated beside the values
Assay [1] deals with Protein translocase subunit SecA (Escherichia coli (strain K12)) (UniProt P10408). The experiment in a line: Assay to Identify E. coli SecA ATPase Inhibitors. The assay is classed as functional. The settings on record: 30 µM.
The target in assay [2] is T1, Ubiquitin-activating enzyme e1, putative (Leishmania donovani (strain BPK282A1)) (UniProt E9BSI1).
T1 sequence (whole entry): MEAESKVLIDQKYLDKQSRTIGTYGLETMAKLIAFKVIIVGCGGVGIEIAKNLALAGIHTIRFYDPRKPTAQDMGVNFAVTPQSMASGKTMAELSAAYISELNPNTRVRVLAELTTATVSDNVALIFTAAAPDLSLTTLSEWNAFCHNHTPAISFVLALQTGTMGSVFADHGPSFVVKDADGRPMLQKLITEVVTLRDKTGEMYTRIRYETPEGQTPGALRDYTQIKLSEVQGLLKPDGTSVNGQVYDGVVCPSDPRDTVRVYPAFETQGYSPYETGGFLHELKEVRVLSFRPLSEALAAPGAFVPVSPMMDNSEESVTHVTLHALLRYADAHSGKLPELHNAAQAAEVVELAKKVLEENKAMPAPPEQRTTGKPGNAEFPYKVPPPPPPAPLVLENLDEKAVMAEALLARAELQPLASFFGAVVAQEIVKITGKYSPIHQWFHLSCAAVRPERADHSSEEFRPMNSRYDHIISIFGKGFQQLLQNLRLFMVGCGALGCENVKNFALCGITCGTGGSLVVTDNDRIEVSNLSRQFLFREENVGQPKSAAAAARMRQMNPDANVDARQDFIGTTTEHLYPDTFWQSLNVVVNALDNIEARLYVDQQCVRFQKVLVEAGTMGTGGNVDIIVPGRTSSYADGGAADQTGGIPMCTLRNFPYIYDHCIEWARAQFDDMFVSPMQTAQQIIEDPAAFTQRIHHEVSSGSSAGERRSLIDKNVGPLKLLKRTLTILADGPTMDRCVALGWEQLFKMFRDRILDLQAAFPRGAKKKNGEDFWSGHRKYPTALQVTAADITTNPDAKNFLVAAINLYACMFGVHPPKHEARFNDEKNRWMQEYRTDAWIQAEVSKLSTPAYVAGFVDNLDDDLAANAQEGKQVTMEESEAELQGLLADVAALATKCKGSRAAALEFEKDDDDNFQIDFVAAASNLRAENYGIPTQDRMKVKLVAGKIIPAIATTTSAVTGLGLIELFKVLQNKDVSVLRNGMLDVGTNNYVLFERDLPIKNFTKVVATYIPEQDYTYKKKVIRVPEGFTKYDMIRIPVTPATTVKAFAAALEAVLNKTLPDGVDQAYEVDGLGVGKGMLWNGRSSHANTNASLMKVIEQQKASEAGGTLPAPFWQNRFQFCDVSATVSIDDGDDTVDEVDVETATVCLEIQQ
The experiment in a line: Leishmania donovani Ubiquitin Activating Enzyme (LdE1). The assay is classed as functional. The settings on record: 30 µM.

For assay [3], the target named is AMP-activated protein kinase, AMPK (Homo sapiens) (UniProt P54646+O43741+P54619+Q9UGJ0+Q9Y478+Q13131+Q9UGI9). Put plainly: AMP-dependent Kinase enzyme assay. An in vitro enzyme assay that detects ADP turnover that is directly proportional to AMPK activity. This uses naive AMPK that is activated during the assay with MK-8722. It counts as functional. The conditions noted are these: 30 µM.

Assay [4] has as its target Sialic acid-binding Ig-like lectin 9 (Homo sapiens) (UniProt Q9Y336). The experiment in a line: Hs-Siglec9 ALPHAscreen SOP 20170721. The settings on record: 10 µM. (In general: Bead proximity is the source of the signal in Alpha formats.)
Assay [5] deals with Trypanosoma cruzi. Put plainly: Trypanosoma cruzi phosphomannomutase and mannose-1-phosphate guanylyltransferase assay. The settings on record: 10 µM. The assay is classed as functional.
Assay [6] addresses T2, Arginase-2, mitochondrial (Homo sapiens) (UniProt P78540).
T2 sequence (whole entry): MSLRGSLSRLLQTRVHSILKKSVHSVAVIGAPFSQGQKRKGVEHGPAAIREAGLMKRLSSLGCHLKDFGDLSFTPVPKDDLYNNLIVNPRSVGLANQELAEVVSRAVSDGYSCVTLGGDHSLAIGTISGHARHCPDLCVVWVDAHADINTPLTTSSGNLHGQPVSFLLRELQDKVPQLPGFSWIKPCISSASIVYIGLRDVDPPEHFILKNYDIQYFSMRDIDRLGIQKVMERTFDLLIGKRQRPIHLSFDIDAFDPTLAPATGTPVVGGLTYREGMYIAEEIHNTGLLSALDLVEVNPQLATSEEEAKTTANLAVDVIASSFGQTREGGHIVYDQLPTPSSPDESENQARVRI
Put plainly: in vitro enzyme assay to detect the production of urea directly proportional to the activity of Arginase II. Note: in the data most compounds retested in dose-response had high values. The assay is classed as functional. The conditions noted are these: 33.3 µM.

In assay [7] the target is T3, Proteasome subunit beta (Trypanosoma cruzi) (UniProt O96673).
T3 sequence (whole entry): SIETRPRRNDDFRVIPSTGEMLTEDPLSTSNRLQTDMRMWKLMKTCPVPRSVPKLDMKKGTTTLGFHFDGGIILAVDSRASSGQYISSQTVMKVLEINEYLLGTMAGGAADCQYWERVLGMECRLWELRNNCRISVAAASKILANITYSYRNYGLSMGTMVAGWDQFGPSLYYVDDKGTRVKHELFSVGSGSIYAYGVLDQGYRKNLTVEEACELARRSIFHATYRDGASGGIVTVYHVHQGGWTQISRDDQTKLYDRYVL
The experiment in a line: Trypanosoma cruzi proteasome chymotrypsin-like activity (TcProtChymo) assay. Note: in the data most compounds retested in dose-response had high values. The assay is classed as functional. The settings on record: 9.37 µM.

Assay [8] is filed under the species Homo sapiens. Put plainly: To identify inhibition of the IFN signalling (Jak-Stat) pathway via expression of an eGFP reporter gene under the control of an IFN-stimulated response element (ISRE) containing MxA promoter. It counts as functional. The conditions noted are these: 30 µM. A general note: In a reporter assay the amount or activity of a reporter protein is the signal.

Assay [9] has as its target T4, Tyrosyl-tRNA synthetase, putative (Trypanosoma cruzi (strain CL Brener)) (UniProt Q4DSP6).
T4 sequence (whole entry): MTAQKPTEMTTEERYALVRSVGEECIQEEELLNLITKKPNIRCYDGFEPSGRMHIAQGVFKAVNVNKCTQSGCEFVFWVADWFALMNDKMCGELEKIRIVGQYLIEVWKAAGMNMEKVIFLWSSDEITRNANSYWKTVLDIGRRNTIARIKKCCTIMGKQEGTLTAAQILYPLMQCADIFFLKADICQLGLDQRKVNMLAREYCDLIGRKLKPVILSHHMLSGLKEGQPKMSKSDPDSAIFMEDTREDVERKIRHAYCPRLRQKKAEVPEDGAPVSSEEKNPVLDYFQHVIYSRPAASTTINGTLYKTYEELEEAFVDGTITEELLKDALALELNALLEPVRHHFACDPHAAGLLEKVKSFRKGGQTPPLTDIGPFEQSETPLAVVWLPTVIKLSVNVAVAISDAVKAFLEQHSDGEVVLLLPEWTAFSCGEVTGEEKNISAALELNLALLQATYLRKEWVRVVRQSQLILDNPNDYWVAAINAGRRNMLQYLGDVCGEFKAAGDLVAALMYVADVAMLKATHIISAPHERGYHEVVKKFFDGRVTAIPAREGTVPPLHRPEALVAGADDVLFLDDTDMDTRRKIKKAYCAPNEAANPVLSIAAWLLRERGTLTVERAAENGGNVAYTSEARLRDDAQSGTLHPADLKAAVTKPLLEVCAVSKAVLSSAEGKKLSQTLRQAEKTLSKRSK
Put plainly: Trypanosoma cruzi tyrosyl tRNA synthetase (TcYRS) _High Tyrosine SOP. Note: in the data most compounds retested in dose-response had high values. The conditions noted are these: 30 µM. It counts as functional.

Assay [10] has as its target T4, Tyrosyl-tRNA synthetase, putative (Trypanosoma cruzi (strain CL Brener)). Put plainly: Trypanosoma cruzi tyrosyl tRNA synthetase (TcYRS) SOP. The settings on record: 30 µM. It counts as functional.
Assay [11] has as its target Chromo domain-containing protein 1 (Saccharomyces cerevisiae (strain ATCC 204508 / S288c) (Baker's yeast)) (UniProt P32657). The experiment in a line: ScCHD-1 Enzyme Inhibition Assay. Note: in the data most compounds retested in dose-response had high values. The assay is classed as functional. The settings on record: 30 µM.

The values below come from ChEMBL document CHEMBL3988442, “University of Dundee, Small-Polar-MMV Screening Library” (2021).

For some of these results: Potency and affinity values are given separately.

Chain of Chromo domain-containing protein 1 (Saccharomyces cerevisiae (strain ATCC 204508 / S288c) (Baker's yeast)) (P32657 whole entry, the tested form may be a part): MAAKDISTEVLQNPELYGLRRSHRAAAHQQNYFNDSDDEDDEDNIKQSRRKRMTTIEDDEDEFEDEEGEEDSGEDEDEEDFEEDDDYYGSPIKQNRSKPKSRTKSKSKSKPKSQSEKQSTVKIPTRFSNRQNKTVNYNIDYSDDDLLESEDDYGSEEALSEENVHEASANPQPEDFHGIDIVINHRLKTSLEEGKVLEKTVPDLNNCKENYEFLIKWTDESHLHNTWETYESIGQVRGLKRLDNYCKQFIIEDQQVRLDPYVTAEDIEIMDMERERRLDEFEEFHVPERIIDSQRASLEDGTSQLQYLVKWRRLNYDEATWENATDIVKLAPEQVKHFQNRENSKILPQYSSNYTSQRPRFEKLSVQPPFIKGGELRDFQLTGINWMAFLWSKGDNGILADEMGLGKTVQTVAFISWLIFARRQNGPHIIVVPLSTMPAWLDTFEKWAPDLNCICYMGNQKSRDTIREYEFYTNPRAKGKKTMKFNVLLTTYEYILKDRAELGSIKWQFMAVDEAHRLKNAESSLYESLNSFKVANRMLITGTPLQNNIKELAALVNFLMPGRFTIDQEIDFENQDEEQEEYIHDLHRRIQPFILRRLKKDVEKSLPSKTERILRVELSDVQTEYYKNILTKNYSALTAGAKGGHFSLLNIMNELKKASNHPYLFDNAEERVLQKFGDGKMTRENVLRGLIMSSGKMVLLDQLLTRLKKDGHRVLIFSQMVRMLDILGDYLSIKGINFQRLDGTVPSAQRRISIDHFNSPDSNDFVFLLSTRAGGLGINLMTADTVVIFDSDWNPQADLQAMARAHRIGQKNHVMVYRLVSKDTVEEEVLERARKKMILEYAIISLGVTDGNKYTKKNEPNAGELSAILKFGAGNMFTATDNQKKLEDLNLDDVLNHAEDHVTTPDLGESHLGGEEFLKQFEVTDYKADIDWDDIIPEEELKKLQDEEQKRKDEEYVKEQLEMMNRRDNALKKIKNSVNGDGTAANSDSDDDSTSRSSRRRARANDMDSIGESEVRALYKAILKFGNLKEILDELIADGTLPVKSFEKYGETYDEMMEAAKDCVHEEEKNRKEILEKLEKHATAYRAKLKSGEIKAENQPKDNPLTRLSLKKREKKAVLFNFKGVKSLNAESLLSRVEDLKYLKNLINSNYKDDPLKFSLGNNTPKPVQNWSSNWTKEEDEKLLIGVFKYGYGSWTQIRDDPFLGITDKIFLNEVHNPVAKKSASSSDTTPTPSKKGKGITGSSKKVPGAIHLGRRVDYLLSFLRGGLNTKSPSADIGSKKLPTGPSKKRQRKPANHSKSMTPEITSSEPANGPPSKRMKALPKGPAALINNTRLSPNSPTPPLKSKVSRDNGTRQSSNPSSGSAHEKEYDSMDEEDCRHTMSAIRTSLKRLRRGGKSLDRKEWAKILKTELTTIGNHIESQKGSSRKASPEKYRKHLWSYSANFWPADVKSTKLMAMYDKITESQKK
Chain of Protein translocase subunit SecA (Escherichia coli (strain K12)) (P10408 whole entry): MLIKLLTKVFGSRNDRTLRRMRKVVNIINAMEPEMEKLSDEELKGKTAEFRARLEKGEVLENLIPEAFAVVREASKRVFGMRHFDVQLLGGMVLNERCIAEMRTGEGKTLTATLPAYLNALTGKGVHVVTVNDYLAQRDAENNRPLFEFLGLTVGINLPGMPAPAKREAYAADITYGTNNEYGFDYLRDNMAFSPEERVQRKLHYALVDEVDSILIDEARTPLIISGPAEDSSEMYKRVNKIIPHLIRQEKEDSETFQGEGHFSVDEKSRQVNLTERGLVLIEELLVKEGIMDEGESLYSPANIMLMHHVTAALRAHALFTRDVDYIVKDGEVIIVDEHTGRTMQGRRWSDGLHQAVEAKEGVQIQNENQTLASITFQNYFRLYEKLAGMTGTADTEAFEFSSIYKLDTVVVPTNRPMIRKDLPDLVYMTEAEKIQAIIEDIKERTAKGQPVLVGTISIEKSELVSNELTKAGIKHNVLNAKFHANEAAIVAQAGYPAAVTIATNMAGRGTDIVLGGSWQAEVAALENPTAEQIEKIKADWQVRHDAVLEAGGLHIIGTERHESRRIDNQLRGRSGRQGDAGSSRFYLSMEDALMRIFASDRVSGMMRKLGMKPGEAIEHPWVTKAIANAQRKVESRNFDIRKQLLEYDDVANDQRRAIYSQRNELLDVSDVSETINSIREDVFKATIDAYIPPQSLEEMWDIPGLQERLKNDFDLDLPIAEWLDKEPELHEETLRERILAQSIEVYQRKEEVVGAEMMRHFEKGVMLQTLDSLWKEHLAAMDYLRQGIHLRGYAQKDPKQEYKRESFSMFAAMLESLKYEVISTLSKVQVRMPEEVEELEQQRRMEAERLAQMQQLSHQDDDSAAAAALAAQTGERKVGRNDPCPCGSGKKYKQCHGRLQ
Chain of Sialic acid-binding Ig-like lectin 9 (Homo sapiens) (Q9Y336 whole entry): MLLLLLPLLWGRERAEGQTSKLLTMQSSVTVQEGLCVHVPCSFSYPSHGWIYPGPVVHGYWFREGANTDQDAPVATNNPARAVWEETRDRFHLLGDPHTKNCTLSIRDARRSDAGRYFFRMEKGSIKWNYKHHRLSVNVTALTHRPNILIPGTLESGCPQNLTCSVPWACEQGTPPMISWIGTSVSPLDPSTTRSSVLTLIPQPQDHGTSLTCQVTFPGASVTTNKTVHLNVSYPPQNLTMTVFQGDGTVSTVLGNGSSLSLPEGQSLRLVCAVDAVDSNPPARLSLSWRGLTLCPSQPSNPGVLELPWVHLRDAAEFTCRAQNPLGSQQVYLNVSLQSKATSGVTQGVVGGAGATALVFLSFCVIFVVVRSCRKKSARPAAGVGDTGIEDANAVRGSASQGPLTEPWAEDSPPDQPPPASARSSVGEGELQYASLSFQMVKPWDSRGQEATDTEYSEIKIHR

In the case of `COCC(C)(O)CNC(=O)COc1ccccc1OC` (stereo unspecified), the Percent Effect in assay [1] is -1.78%; in assay [2], 2.74%; in assay [3], 6.7%; in assay [4], -4.63%; in assay [5], -4.31%; in assay [6], 2.27%. Moreover, the Percent Effect in assay [7] is 8.52%; in [8], 1.8%; in assay [9] it was 5.38%; in assay [10], 7.5%; in [11], -3.71%.
With `Cc1csc(N2CCN(C(=O)CCc3ccccn3)CC2)n1`, the Percent Effect in [1] is -1.62%; in [2], 13.5%; in [3] it was -16%; in [4], 7.95%; in assay [5] it was 3.87%; in assay [6] it was -12.8%. In addition, the Percent Effect in assay [7] was 10.8%; in [8], 6.58%; in [9] it was 10.3%; in assay [10], 25.9%; in assay [11], -12.7%.
With `CO[C@H]1CCN(S(=O)(=O)c2cn(C)cn2)[C@H]1Cc1cnn(C)c1`, the Percent Effect in assay [1] was -4.55%; in assay [2] it was 2.67%; in [3], 1.72%; in assay [4] it was 2.33%; in assay [5], -2.51%; in assay [6] it was -52.9%. The Percent Effect in [7] was 6.15%; in assay [8] it was 1.21%; in assay [9] it was -4.17%; in [10], -25%; in [11] it was -4.77%.
For `CC(C)c1nnc2ccc(N3CCC(C(N)=O)CC3)nn12`, the Percent Effect in assay [1] was -7.89%; in [2] it was 1.33%; in assay [3], 11.2%; in [4], 0.782%; in assay [5], -4.52%; in [6], -8.63%. In addition, the Percent Effect in assay [7] is 3.14%; in [8] it was -2.58%; in assay [9], -1.06%; in assay [10], 0%; in assay [11], -7.68%.
Consider `OCCn1cc(CN2CCN(CCOCC(F)(F)F)CC2)cn1`, for which the Percent Effect is 2.27% in [1]; 13.5% in assay [2]; -3.44% in assay [3]; -6.72% in [4]; -8.63% in [5]; -3.14% in assay [6]. Also, the Percent Effect was 13.6% in assay [7]; 6.37% in assay [8]; 4.95% in assay [9]; 3.66% in [10]; -2.78% in [11].
With `CCNC(=O)N(C)Cc1ccc(SC)c(OC)c1`, the Percent Effect is -3.35% in [1]; 21.6% in assay [2]; -5.93% in [3]; 0.171% in assay [4]; 4.49% in [5]; 7.92% in assay [6]. Further, the Percent Effect is 9.72% in assay [7]; -1.36% in assay [8]; 7.92% in [9]; 3.66% in assay [10]; 92.2% in assay [11].
Take `Cc1csc(CNC(=O)N(C)Cc2cnn(C)c2)n1`: the Percent Effect in assay [1] is -2.05%; in [2], 21.6%; in assay [3], -6.61%; in assay [4], 2.62%; in [5], 4.18%; in [6] it was -4.25%. Further, the Percent Effect in assay [7] was 16.5%; in assay [8], 12.9%; in assay [9] it was 5.94%; in [10], 23.2%; in assay [11] it was -4.86%.
Regarding `COc1ccnc(N2CCN(C(=O)c3cnn(C)c3C3CC3)CC2)n1`, the Percent Effect is -5.79% in assay [1]; 10.8% in assay [2]; -3.14% in assay [3]; 28.6% in assay [4]; 3.81% in [5]; 0.744% in assay [6]. In addition, the Percent Effect in assay [7] was 6.61%; in [8] it was -9.54%; in assay [9], 4.3%; in assay [10], 16.1%; in assay [11] it was -13.1%.
As for `O=C([C@H]1COC[C@H]2CN(Cc3ccco3)C[C@H]21)N1CCCO1`, the Percent Effect was -7.92% in assay [1]; 18.7% in [2]; -1.75% in assay [3]; 0.139% in assay [4]; 4.63% in assay [5]; -47.9% in [6]. For the same molecule, the Percent Effect in assay [7] is 4.62%; in assay [8], -0.652%; in assay [9] it was 6.25%; in assay [10], 15%; in assay [11], -6.91%.
Consider `CCc1nccn1C1CCCN(C(=O)c2ccc(C(=O)NC)nc2)C1` (stereo unspecified), for which the Percent Effect is 1.89% in assay [1]; -2.6% in [2]; 1.32% in assay [3]; 2.31% in assay [4]; -2.81% in assay [5]; 4.63% in [6]. Further, the Percent Effect in assay [7] is 1.86%; in assay [8], 18.1%; in [9] it was 1.94%; in [10], 0%; in assay [11] it was -4.59%.
For the molecule `CC(=O)NC(C)(C)C(=O)Nc1ncc(Cc2ccc(C)c(F)c2)s1`, the Percent Effect in assay [1] was -2.79%; in assay [2] it was 13.9%; in assay [3] it was 1.18%; in assay [4], 3.12%; in assay [5] it was 8.51%; in assay [6], -2.37%. Besides, the Percent Effect in [7] is 13.2%; in assay [8] it was 28.2%; in [9], 5.21%; in assay [10], 17.7%; in assay [11] it was -33.1%.
